ALOX12 inhib: blocks human 12-lipoxygenase activity; P18054; purified 12-hLO, xylenol orange hydroperoxide absorbance; Potency, µM (highest dose often 57.1 µM), without a hit: at the highest dose activity change, negative = inhibition, actives largely listed as inhibitors; hit rate 0.12% among 150,000; AID 1452; note: potency is the fitted concentration of half-maximal effect; nearly all actives have a fitted effect of over 55% in size
Target sequence (P18054 whole entry, looked up): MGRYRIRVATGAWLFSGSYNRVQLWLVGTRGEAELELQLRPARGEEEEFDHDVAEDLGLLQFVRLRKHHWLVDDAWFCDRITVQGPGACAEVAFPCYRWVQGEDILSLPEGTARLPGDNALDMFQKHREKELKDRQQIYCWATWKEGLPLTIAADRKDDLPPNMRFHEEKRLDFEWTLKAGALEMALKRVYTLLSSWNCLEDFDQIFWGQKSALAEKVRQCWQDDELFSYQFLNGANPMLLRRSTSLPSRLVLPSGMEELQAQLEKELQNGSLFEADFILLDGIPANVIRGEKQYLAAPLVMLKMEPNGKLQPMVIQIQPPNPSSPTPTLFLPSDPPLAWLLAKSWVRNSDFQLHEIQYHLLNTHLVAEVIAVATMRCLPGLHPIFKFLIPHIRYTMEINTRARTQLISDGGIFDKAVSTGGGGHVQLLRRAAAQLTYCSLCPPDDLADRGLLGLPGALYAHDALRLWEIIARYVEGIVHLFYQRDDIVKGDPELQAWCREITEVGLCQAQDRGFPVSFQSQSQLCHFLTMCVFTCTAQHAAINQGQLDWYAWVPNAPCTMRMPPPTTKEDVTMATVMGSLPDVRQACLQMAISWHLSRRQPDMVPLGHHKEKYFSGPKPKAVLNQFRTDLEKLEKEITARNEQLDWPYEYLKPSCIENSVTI
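Purified human 12hLO (150 nM final) was preincubated with compounds for 15 min at room temperature in 25 mM Hepes pH 7.0, 0.01% Triton X-100, then reacted with 40 uM arachidonic acid for 30 min. Hydroperoxide was detected with ferrous iron/xylenol orange.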
HPGD block: inhibitors of human 15-hydroxyprostaglandin dehydrogenase (HPGD); AID 894; hit rate 4.3% among 150,000; Potency, µM, for inactives: at the highest dose activity change, negative = inhibition, actives largely listed as inhibitors; purified HPGD, NADH fluorescence kinetic, PGE2 substrate; P15428; active = well fitted inhibition curve with a large enough effect, not every such curve was filed as active; inconclusive = small, poorly fitted or top-dose-only effect, or another doubt; inactive = no such curve, though single readings can be large or run the other way; note: potency is the fitted concentration of half-maximal effect
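NADH formation kinetics: reaction with 30 uM PGE2 and 1 mM NAD+ (final), 20 nM enzyme, Tris-HCl pH 8 with Tween 20, after 15 min compound preincubation at room temperature. Fluorescence change, last versus first of five reads.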
IMPase Li cell: cell-permeable IMPase inhibitors with lithium potentiation | CHO-M1 cells, IP1 TR-FRET (IP-One), carbachol + lithium | Potency, µM (titrated, usually from 59.4 µM), inactives show at the top dose activity, negative = IMPase inhibition, most hits filed as inhibitors | hit rate 0.35% among 210,000 | AID 1457;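 note: IP1 builds up when IMPase is blocked and the TR-FRET signal falls; potency is the fitted concentration of half-maximal effect; plate controls were basal vehicle for no effect and high inhibitor control for full effect; nearly all actives have a fitted effect of over 50% in size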
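Lithium-sensitised IP1 accumulation assay; M1-expressing CHO cells treated 30 min at 37C with compound. Competitive antibody detection by time-resolved FRET followed a 10 min room-temperature lysis step.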
15-hLO-2 inh: blocks human 15-lipoxygenase 2 activity; O15296; purified 15hLO-2, xylenol orange hydroperoxide absorbance; Potency, µM (titrated, usually from 57.1 µM), for inactives: at the highest dose activity change, negative = inhibition, usual class: inhibitors; hit rate 0.56% among 110,000; AID 881; note: potency is the fitted concentration of half-maximal effect; nearly all actives have a fitted effect of over 60% in size
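Enzyme 50 nM, AA 45 uM, 25 mM Hepes pH 7.5 + 0.01% Triton X-100; cpd preinc 15 min RT, rxn 90 min RT; stop/detect with 200 uM XO + 300 uM Fe(II) in 50 mM H2SO4, 30 min; A573/A405.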
IMPase cell inh: IMPase inhibition in cells | 120,000 tested, under 10 active | P97697 | AID 901 | inhibition (IP1 accumulation), % at 46.1 µM | CHO-M1 cells, IP1 accumulation, HTRF TR-FRET ratio; active = well fitted curve in the direction sought with a large enough effect in the signal ratio, not every such curve was filed as active; inconclusive = small, poorly fitted or top-dose-only effect, or a change in a side signal; inactive = no such curve, though single readings can be large or run the other way; the % refers to the signal ratio;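 note: cells stimulated with carbachol in lithium chloride buffer; plate controls were DMSO basal wells for no effect and reference inhibitor wells for full effect; higher means more IMPase inhibition seen as more IP1 and lower FRET ratio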
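Elevated IP1 in lysates lowers TR-FRET signal (665/620 ratio and 620 channel reported). Cells were CHO-M1, given carbachol (50 uM as added) plus 50mM LiCl, pH 7.4, 30 min, 37C; compounds titrated up to 46 uM; AC50 by Hill equation.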
PNC inhibitor: perinucleolar compartment assembly inhibition; AID 2417; hit rate 3.1% among 140,000; PC3M PTB-GFP, PNC prevalence imaging, 16 h; active compounds read low; activity change (PNC), negative = inhibition, % at 10 µM;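 active = readout at or below -70, meaning at least 70% loss of cells showing the perinucleolar compartment, a nuclear body marking cancer cells; inconclusive = readout between -30 and a set limit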;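 note: plate controls were DMSO wells for no effect and camptothecin positive control wells for full effect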
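PC3M cells stably expressing PTB-GFP, 750–1000 cells/well, treated 16 h at 37 °C with compound (23 nl of library stock), in duplicate. After paraformaldehyde fixation and Hoechst stain, imaged at 20x; PNC prevalence scored by image analysis.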
* = called active by the depositor; u = inconclusive; x = no result shown; [ ] = another dose, or the depositor's remark. Only some compounds are listed: those with a hit (about 5.4% of all), similar ones and a draw of the others. Unless noted, calls come from the whole dose curve; as a rule, active = well fitted curve in the direction sought with a large enough effect; inconclusive = small, poorly fitted or top-dose-only effect, or another doubt; inactive = no such curve, though single readings can be large; an effect the other way counts as inactive or inconclusive. Unless noted, % is set by controls: 0 for no effect and ±100 for the full control effect.

SMILES | ALOX12 inhib | HPGD block | IMPase Li cell | 15-hLO-2 inh | IMPase cell inh | PNC inhibitor
O=c1cc(-c2ccccc2Cl)oc2c(NS(=O)(=O)c3cc(Cl)cc(Cl)c3O)ccc(O)c12 | 0.28µM* | 4.5µM* | 12% | 16µM* | x | 38
Cc1nc(SCC(=O)c2ccc(Cl)s2)c2oc3ccccc3c2n1 | 0% | 2.2µM* | u | 2% | -7 | -25
COC(=O)Nc1ccc(S(=O)(=O)N2CCCCCC2)cc1 | -2% | -19% | 1% | x | -2 | 99
CCOC(=O)c1sc(-c2ccc(OC)cc2)cc1NC(C)=O | 3% | u | 11µM* | x | x | 55
COc1ccc(-c2oc3ncn4nc(-c5ccccc5Br)nc4c3c2-c2ccc(OC)cc2)cc1 | x | x | x | x | -12 | x
COc1cccc(-c2nc(NC3CCNCC3)c3ccccc3n2)c1 | x | x | 32% | 50% | x | x
O=C(NCc1nnc2c3ccccc3c(-c3ccccc3)nn12)c1ccc(Cl)cc1 | -2% | -6% | 13% | x | x | -111*
O=C(N/N=C/c1cc(Br)ccc1O)C(=O)Nc1ccccc1OC(F)(F)C(F)F | u | 1% | -4%[38.3 µM] | -14% | -19 | 42
C=C(C(C)=O)C(O)c1ccco1 (centres undefined) | x | -7% | 5% | x | x | x
Cc1cc(C)n(-c2ccc(Cl)c(C(=O)NCc3ccccc3)n2)n1 | x | x | 4% | x | x | x
COc1ccc(OC)c(NC(=O)NC2(C(F)(F)F)Oc3ccccc3O2)c1 | -11% | -6% | 15%[38.3 µM] | 10µM* | 7 | 32
COc1ccc(-c2nc3cnc(N4CCNCC4)nc3n(-c3ccccc3)c2=O)cc1 | -5% | u | 4% | 13% | x | x
O=C(CCSc1ccccc1)NC1CCCC1 | 11% | 14µM* | 17%[38.3 µM] | -3% | -6 | 17
Cc1ccc(S(=O)(=O)/C=C/C#N)cc1 | x | x | -4% | x | x | x
Cc1ccc(NC(=O)C2=CCN(S(=O)(=O)c3ccc(F)cc3)CC2)cc1 | -1% | -8% | 10% | x | x | 58
Cc1cc(NS(=O)(=O)N(C)C)ccc1C(C)C | 4% | 16µM* | 25%[38.3 µM] | -3% | -4 | 21
C/C(=N\NC(=O)C(c1ccccc1)c1ccccc1)c1ccccn1 | 6% | -2% | 0% | x | x | -81*
COc1ccc(/C(N)=N/OC(=O)C2CCC(=O)N2S(=O)(=O)c2ccc(C)cc2)cc1 (centres undefined) | -4% | -12% | 2% | x | x | -89*
O=c1c(-c2cccs2)nc2cnc(N3CCNCC3)nc2n1C1CC1 | x | x | -2% | -5% | x | x
O=c1oc2ccccc2c(O)c1/C=N/c1nc(-c2ccc(O)c(O)c2)cs1 | -14%[11.4 µM] | -24% | -15% | -11%[11.4 µM] | x | x
COC(=O)N1C2=C(c3ccccc3[C@@H]1CC(=O)Nc1ccc3cc4ccccc4cc3c1)[C@@H]1C(=O)N(c3ccccc3)C(=O)[C@@H]1[C@H](C)C2 | -5%[11.4 µM] | -13% | 7% | x | x | x
CN1CCN(C(=O)/C(=C/c2ccc(F)cc2)c2ccsc2)CC1 | x | x | 30% | x | x | x
O=C(NCCNS(=O)(=O)c1ccccc1Cl)c1cc(OCC(F)(F)F)ccc1OCC(F)(F)F | -7% | -7% | -1%[38.3 µM] | -2% | 1 | 20
CCN(CC)S(=O)(=O)c1ccc(NC(=O)CSc2nnc(-c3ccc(F)cc3)o2)cc1 | -27% | -2% | 23%[38.3 µM] | 21% | -3 | -107*
Cc1ccc(-c2nnc3ccc(SCC(=O)Nc4cc(C)on4)nn23)cc1 | -2% | -26% | -4%[38.3 µM] | -12% | 8 | -1
COc1ccc(CNC(=O)c2cccc(N(C)C)c2)cc1 | 3% | -8% | 0%[38.3 µM] | u | 1 | -83*
C[C@@H](C(=O)Nc1ccc2ccccc2c1)[C@H]1C[C@]1(C)[C@H](NC(=O)c1cnccn1)c1ccccc1 | 1% | -9% | 13% | 7% | x | -91*
CC(C)CC(=O)Nc1ccc(Oc2ccc(NC(=O)CC(C)C)cc2)cc1 | 4% | -2% | 0% | x | -1 | u
